# Records with an inconclusive call do not appear. A call without a number means that no potency is given here. Calls of active or inactive are those of the source. Calls follow the shape of the dose curve; as a rule, active = well fitted curve in the direction sought with a large enough effect; inconclusive = small, poorly fitted or top-dose-only effect, or another doubt; inactive = no such curve, though single readings can be large; an effect the other way counts as inactive or inconclusive.
# Test: qHTS of pediatric cancer cell lines to identify multiple opportunities for drug repurposing: Primary screen for NB-EBc1 cells (AID 1347095); also: potency is read from the fitted curve at half-maximal effect
# Conditions: NB-EBc1 neuroblastoma viability, CellTiter-Glo luminescence, 48 h; series mostly up to 46 µM
# Method in brief: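 CRCs from 8- or 11-point titrations (lowest final 0.59 nM NPC, 0.78 nM MIPE). Cell viability: CellTiter-Glo after 48 h incubation, 15 min room-temperature development, luminescence imaging.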
row,SMILES,Potency
1,C/C=C/C=N/NC(=O)c1ccncc1,inactive
2,CCOCCn1c(N2CCCN(C)CC2)nc2ccccc21,inactive
3,Nc1ccc(C(=O)NCC(=O)O)cc1,inactive
4,O=S(=O)(O)c1ccc(O)cc1,inactive
5,CC(C)[C@@H]1CC[C@@H](C)CC1=O,inactive
6,N#CCC(=O)NN,inactive
7,C=C[C@H]1CN2CC[C@H]1C[C@@H]2[C@@H](O)c1ccnc2ccc(OC)cc12,inactive
8,OCc1ccccn1,inactive
9,O=C(O)C(Cc1cc(I)c(O)c(I)c1)c1ccccc1 (centres undefined),inactive
10,CC(C)NCC(O)c1ccc2ccccc2c1 (centres undefined),inactive
11,C[N+]1(CC2COC(c3ccccc3)(C3CCCCC3)O2)CCCCC1 (centres undefined),inactive
12,CC(C)Nc1cccnc1N1CCN(C(=O)c2cc3cc(NS(C)(=O)=O)ccc3[nH]2)CC1,inactive
13,NC1CCN(c2nc3c(cc2F)c(=O)c(C(=O)O)cn3-c2ccc(F)cc2F)C1 (centres undefined),inactive
14,CC(=C(CCOC(=O)C(C)C)SSC(CCOC(=O)C(C)C)=C(C)N(C=O)Cc1cnc(C)nc1N)N(C=O)Cc1cnc(C)nc1N,inactive
15,CC(=O)OCC1=C(C(=O)O)N2C(=O)[C@@H](NC(=O)CSc3ccncc3)[C@H]2SC1,inactive
16,Nc1nc(-c2ccccc2)c(Br)c(=O)[nH]1,inactive
17,CC(=O)Nc1ccc(OCC(O)CNC(C)C)cc1 (centres undefined),inactive
18,N[C@H](C(=O)O)[C@@H](O)c1ccc(O)c(O)c1,inactive
19,CCOC(=O)c1c(N)sc2c1CCN(Cc1ccccc1)C2,inactive
20,Oc1c(Cl)cc(Cl)c(Cl)c1Cc1c(O)c(Cl)cc(Cl)c1Cl,4.73 µM (active)
21,CC(=O)Nc1ccc(OC(=O)c2ccccc2OC(C)=O)cc1,inactive
22,CC(C)(C)CC(C)(C)c1ccc(O)c(-n2nc3ccccc3n2)c1,inactive
23,CN(C)C(=O)Nc1ccc(Cl)c(Cl)c1,inactive
24,CC(C)Cc1ccc(CC(=O)O)cc1,inactive
25,O=C(O)CCC(=O)Nc1ccc(S(=O)(=O)Nc2nccs2)cc1,inactive
26,CN1CCC(OC(c2ccccc2)c2ccccc2)CC1,inactive

# Test: qHTS of pediatric cancer cell lines to identify multiple opportunities for drug repurposing: Primary screen for U-2 OS cells (AID 1347096); also: nearly all actives have a fitted effect of over 50% in size
# Conditions: U-2 OS viability, CellTiter-Glo luminescence, 48 h; series mostly up to 46 µM
# Method in brief: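 Cells (500-1,000/well) rested 5 h, then received compounds for 48 h; metabolically active cells were measured by CellTiter-Glo luminescence. Final concentrations spanned up to 46 µM (MIPE, 11-point) or 0.59 nM-46 µM (NPC, 8-point) in primary screens, 11-point in follow-ups.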
row,SMILES,Potency
1,CC(C)[N+](C)(C)CC(O)COc1cccc2ccccc12 (centres undefined),inactive
2,C/C=C/C=N/NC(=O)c1ccncc1,inactive
3,OC[C@H]1O[C@@H]2O[C@H]3[C@H](O)[C@@H](O)[C@@H](O[C@H]4[C@H](O)[C@@H](O)[C@@H](O[C@H]5[C@H](O)[C@@H](O)[C@@H](O[C@H]6[C@H](O)[C@@H](O)[C@@H](O[C@H]7[C@H](O)[C@@H](O)[C@@H](O[C@H]8[C@H](O)[C@@H](O)[C@@H](O[C@H]1[C@H](O)[C@H]2O)O[C@@H]8CO)O[C@@H]7CO)O[C@@H]6CO)O[C@@H]5CO)O[C@@H]4CO)O[C@@H]3CO,inactive
4,CCOCCn1c(N2CCCN(C)CC2)nc2ccccc21,inactive
5,Nc1ccc(C(=O)NCC(=O)O)cc1,inactive
6,O=S(=O)(O)c1ccc(O)cc1,inactive
7,Cc1ncc(CO)c(C=O)c1O,inactive
8,CC(C)[C@@H]1CC[C@@H](C)CC1=O,inactive
9,N#CCC(=O)NN,inactive
10,O=C(O)C(Cc1cc(I)c(O)c(I)c1)c1ccccc1 (centres undefined),inactive
11,CC(C)NCC(O)c1ccc2ccccc2c1 (centres undefined),inactive
12,CC(C)Nc1cccnc1N1CCN(C(=O)c2cc3cc(NS(C)(=O)=O)ccc3[nH]2)CC1,inactive
13,C=C[C@H]1CN2CC[C@H]1C[C@H]2[C@H](O)c1ccnc2ccc(OC)cc12,inactive
14,NC1CCN(c2nc3c(cc2F)c(=O)c(C(=O)O)cn3-c2ccc(F)cc2F)C1 (centres undefined),inactive
15,CC(=C(CCOC(=O)C(C)C)SSC(CCOC(=O)C(C)C)=C(C)N(C=O)Cc1cnc(C)nc1N)N(C=O)Cc1cnc(C)nc1N,inactive
16,CCN1CCN(C(=O)N[C@@H](C(=O)N[C@@H]2C(=O)N3C(C(=O)O)=C(CSc4nnnn4C)CS[C@H]23)c2ccc(O)cc2)C(=O)C1=O,inactive
17,CC(=O)OCC1=C(C(=O)O)N2C(=O)[C@@H](NC(=O)CSc3ccncc3)[C@H]2SC1,inactive
18,Nc1nc(-c2ccccc2)c(Br)c(=O)[nH]1,inactive
19,CC(=O)Nc1ccc(OCC(O)CNC(C)C)cc1 (centres undefined),inactive
20,OCCOCCN1CCN(C2=Nc3ccccc3Sc3ccccc32)CC1,inactive
21,CC(O)Cn1cnc2c1c(=O)n(C)c(=O)n2C (centres undefined),inactive
22,CCOC(=O)c1c(N)sc2c1CCN(Cc1ccccc1)C2,inactive
23,C=C[C@@]1(C)CC(=O)[C@]2(O)[C@@]3(C)[C@@H](O)CCC(C)(C)[C@@H]3[C@H](O)[C@H](OC(C)=O)[C@@]2(C)O1,inactive

# Source: PubChem BioAssay (NCATS)
